{
  "source": "the supplement of paper PMC10849652",
  "note": "Of roughly 7,900 targets only a part is listed; those with a hit were picked by preference. About 0.6% of all pairs of compound and target were hits.",
  "data": [
    {"compound": "c1cn2cc(-c3ccc4cn[nH]c4c3)nc(Nc3ccc(N4CCOCC4)cc3)c2n1 [entospletinib]", "experiment": "log2 fold change, soluble protein after heating vs DMSO (PISA); higher = thermal stabilisation; K562 cells, 10 uM, 30 min; active = over 0.2 and 3.5 SD of the protein, either way, in both replicates (recomputed)", "in_short": "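Aliquots of K562 cells (2×10^6 cells/mL) treated with 10 μM compound for 30 min were heated for 3 min over 48°C-58°C. After pooling and extraction in PBS with 0.5% NP-40 at 4°C, soluble protein from a 21,000xg, 90 min spin was quantified by TMTpro 16plex LC-MS/MS with channel sums equalised. Thermal stability is expressed against control samples, from duplicates, as a log2 fold change.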", "values": [
      {"target": "KIAA1324L (UniProt A8MWY0)", "log2 fold change": "0.028 (inactive)"},
      {"target": "LNPK (UniProt Q9C0E8)", "log2 fold change": "0.01 (inactive)"},
      {"target": "MFN1 (UniProt Q8IWA4)", "log2 fold change": "-0.028 (inactive)"},
      {"target": "MAP2K1 (UniProt Q02750)", "sequence (Q02750 whole entry, looked up)": "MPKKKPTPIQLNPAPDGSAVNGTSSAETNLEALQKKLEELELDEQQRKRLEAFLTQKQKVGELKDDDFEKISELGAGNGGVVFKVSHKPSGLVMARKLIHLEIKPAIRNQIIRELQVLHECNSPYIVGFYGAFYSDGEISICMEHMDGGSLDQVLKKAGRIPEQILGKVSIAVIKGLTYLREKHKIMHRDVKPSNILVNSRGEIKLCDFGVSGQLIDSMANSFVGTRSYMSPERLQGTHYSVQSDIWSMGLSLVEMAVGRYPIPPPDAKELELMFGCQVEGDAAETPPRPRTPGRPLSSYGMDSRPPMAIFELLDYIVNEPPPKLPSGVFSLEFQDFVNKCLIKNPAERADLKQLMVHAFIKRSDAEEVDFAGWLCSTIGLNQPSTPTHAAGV", "log2 fold change": "-0.026 (inactive)"},
      {"target": "ILF3 (UniProt Q12906)", "log2 fold change": "-0.086 (inactive)"},
      {"target": "ITIH4 (UniProt Q14624)", "sequence (Q14624 whole entry, looked up)": "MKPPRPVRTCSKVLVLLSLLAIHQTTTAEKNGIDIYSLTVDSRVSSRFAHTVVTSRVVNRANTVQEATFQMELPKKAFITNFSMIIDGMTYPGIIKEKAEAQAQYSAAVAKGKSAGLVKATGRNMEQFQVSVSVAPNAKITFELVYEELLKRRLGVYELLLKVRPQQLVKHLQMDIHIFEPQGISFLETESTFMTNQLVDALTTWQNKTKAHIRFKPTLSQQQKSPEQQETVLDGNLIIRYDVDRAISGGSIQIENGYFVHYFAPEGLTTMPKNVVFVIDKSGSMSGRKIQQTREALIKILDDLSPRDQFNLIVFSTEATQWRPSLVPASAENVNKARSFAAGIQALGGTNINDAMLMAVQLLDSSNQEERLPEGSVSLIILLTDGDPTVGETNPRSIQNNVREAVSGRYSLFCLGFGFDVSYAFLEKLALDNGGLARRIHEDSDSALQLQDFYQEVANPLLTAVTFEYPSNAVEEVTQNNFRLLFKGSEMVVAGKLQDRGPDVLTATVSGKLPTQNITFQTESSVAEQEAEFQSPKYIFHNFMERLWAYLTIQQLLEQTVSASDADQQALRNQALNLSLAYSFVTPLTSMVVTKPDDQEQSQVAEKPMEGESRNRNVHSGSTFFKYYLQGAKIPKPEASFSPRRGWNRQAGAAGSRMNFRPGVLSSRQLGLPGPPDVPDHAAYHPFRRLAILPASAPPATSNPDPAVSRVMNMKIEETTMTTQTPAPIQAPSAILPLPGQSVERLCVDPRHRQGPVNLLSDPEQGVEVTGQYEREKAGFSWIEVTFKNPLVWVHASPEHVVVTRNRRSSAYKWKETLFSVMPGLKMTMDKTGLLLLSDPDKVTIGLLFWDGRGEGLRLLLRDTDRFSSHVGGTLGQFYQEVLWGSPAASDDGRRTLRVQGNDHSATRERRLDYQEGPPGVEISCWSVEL", "log2 fold change": "0.124 (inactive)"},
      {"target": "LNPEP (UniProt Q9UIQ6)", "log2 fold change": "0.013 (inactive)"},
      {"target": "LARP4 isoform 4 (UniProt Q71RC2)", "sequence (Q71RC2 whole entry, looked up)": "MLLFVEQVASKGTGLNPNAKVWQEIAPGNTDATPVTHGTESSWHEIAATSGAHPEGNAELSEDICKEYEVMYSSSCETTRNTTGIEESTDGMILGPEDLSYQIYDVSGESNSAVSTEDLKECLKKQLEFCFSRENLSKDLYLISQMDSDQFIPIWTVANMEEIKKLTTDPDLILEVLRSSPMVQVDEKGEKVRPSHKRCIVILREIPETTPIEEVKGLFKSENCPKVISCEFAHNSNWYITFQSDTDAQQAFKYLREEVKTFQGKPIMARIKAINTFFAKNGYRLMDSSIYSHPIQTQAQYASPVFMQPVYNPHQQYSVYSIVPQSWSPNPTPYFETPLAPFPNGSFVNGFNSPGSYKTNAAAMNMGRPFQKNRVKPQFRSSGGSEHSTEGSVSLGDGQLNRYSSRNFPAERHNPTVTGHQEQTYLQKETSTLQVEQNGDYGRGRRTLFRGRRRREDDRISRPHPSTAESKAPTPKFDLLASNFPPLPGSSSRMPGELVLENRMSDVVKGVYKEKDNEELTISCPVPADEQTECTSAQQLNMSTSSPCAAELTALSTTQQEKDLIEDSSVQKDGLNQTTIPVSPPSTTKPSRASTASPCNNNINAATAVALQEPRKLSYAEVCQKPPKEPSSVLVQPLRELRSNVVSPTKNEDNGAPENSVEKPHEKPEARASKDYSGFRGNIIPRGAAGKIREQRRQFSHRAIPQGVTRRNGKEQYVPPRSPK", "log2 fold change": "0.095 (inactive)"},
      {"target": "MAPK12 (UniProt P53778)", "log2 fold change": "0.02 (inactive)"},
      {"target": "KCTD10 (UniProt Q9H3F6)", "log2 fold change": "0.047 (inactive)"},
      {"target": "MAPK9 (UniProt P45984)", "log2 fold change": "-0.069 (inactive)"},
      {"target": "MFSD12 isoform 3 (UniProt Q6NUT3)", "log2 fold change": "-0.089 (inactive)"},
      {"target": "MAST4 (UniProt O15021)", "log2 fold change": "-0.052 (inactive)"},
      {"target": "MASTL (UniProt Q96GX5)", "sequence (Q96GX5 whole entry, looked up)": "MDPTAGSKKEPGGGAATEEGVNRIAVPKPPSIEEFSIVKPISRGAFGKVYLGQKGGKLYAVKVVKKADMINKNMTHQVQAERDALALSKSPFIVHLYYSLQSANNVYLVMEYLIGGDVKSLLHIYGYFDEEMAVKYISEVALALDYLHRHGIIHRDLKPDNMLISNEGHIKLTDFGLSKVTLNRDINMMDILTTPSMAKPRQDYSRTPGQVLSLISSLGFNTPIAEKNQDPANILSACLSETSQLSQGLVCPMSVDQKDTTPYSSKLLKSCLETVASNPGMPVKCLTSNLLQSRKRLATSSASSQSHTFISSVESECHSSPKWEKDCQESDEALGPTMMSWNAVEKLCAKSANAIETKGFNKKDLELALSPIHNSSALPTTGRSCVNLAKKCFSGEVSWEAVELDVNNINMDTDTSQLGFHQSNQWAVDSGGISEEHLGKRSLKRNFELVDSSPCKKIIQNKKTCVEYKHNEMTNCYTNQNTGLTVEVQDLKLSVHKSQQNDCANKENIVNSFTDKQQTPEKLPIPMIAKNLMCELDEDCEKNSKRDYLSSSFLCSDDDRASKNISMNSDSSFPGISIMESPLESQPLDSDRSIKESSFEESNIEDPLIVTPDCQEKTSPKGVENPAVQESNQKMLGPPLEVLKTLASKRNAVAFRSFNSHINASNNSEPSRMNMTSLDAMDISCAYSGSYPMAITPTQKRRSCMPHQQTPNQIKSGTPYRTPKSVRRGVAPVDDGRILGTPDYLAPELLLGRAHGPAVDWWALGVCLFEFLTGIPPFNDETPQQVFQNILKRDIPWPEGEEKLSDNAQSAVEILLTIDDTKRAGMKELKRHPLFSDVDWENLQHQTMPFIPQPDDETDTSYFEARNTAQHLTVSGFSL", "log2 fold change": "-0.014 (inactive)"},
      {"target": "IP6K1 (UniProt Q92551)", "log2 fold change": "-0.029 (inactive)"},
      {"target": "MCOLN3 (UniProt Q8TDD5)", "log2 fold change": "-0.194 (inactive)"},
      {"target": "LEMD2 (UniProt Q8NC56)", "log2 fold change": "-0.039 (inactive)"},
      {"target": "LTN1 isoform 3 (UniProt O94822)", "sequence (O94822 whole entry, looked up)": "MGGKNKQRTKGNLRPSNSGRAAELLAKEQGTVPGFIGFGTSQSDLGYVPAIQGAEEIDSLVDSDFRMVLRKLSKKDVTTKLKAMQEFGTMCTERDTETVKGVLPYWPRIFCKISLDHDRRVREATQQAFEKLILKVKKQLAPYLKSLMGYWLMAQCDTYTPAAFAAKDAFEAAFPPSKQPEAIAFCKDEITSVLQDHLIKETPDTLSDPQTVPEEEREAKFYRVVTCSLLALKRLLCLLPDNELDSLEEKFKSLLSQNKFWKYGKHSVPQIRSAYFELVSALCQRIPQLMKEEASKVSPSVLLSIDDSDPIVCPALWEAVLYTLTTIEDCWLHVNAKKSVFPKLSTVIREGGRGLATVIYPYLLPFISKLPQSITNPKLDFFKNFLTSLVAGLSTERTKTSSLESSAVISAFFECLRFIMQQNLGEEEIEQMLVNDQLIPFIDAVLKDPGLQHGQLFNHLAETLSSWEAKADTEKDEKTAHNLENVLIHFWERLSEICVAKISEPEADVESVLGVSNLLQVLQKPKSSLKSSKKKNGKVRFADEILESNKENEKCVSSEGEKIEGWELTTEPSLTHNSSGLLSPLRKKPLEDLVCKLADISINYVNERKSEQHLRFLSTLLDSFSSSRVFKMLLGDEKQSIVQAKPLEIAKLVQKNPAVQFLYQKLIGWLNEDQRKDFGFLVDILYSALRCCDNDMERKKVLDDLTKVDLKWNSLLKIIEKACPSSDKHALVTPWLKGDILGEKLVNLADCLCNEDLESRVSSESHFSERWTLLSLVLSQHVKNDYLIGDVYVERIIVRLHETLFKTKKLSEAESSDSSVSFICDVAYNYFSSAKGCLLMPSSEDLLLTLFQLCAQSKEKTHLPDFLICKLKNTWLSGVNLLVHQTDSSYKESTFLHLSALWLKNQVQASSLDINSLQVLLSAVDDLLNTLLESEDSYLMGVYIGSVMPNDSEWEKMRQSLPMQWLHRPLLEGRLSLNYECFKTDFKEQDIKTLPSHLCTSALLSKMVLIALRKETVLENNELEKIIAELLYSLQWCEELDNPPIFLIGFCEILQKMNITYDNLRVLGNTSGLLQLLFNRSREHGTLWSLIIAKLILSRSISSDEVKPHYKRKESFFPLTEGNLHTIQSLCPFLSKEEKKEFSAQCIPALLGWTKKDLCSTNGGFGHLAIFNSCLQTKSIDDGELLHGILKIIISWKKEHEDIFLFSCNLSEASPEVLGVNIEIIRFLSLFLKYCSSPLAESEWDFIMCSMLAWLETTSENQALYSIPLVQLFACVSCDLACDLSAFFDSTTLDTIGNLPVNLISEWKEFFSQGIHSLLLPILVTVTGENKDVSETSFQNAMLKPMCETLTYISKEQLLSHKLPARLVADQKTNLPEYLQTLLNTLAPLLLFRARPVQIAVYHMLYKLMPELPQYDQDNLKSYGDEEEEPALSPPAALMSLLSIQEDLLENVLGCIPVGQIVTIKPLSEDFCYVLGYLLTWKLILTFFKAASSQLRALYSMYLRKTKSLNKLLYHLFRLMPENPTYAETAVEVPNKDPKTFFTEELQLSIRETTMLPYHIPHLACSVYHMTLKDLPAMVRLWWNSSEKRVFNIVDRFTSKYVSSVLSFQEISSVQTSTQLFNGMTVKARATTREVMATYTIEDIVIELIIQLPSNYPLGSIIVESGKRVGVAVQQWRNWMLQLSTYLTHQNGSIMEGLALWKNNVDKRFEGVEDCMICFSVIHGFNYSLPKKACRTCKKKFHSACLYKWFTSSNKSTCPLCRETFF", "log2 fold change": "-0.001 (inactive)"},
      {"target": "LDLR (UniProt P01130)", "log2 fold change": "-0.008 (inactive)"},
      {"target": "MED1 (UniProt Q15648)", "log2 fold change": "0.019 (inactive)"},
      {"target": "KXD1 (UniProt Q9BQD3)", "sequence (Q9BQD3 whole entry, looked up)": "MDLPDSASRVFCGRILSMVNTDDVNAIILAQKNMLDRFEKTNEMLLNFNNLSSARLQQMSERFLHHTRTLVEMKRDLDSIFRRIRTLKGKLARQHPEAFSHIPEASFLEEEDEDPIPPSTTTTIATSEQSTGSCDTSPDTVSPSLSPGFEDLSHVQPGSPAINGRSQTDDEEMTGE", "log2 fold change": "0.016 (inactive)"},
      {"target": "IRF2BPL (UniProt Q9H1B7)", "log2 fold change": "0.001 (inactive)"},
      {"target": "ITM2B (UniProt Q9Y287)", "log2 fold change": "-0.011 (inactive)"}
    ]}
  ]
}
